Results: PubChem BioAssay AID588473 (Sanford-Burnham Center for Chemical Genomics, 2011)
Among all 350,000 compounds or so, about 1,600 (0.46%) were called active.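 Rule for the calls: active = activation of at least 50%, plus an integration ratio under a set limit after plate pattern correction; inactive = the rest.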 This excerpt belongs to a sample that is enriched for actives.

system: CRF-binding protein / CRF receptor 2 complex (human); experiment: activators of CRF-R2 with CRF-BP – cell-based, HEK293, calcium dye fluorescence, uHTS, primary screen (AID 588473); details: calcium dye fluorescence (FLIPR), at 13.2 µM, hits give high values, percent of saturating CRF peptide response;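 note: plate controls were neutral control wells without compound for no effect and CRF at EC100 for full effect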

activation, inactive:
NS(=O)(=O)c1ccc(NC(=O)COC(=O)c2c3c(nc4ccccc24)/C(=C\c2ccc4c(c2)OCO4)CCC3)cc1 0.53%
COc1ccc(/C=C2/SC(=O)N(CCCCCC(=O)Nc3ccccc3C(=O)O)C2=S)cc1 -2.58%
O=S(=O)(Nc1ccccc1N1CCOCC1)c1ccc(Cl)s1 0.68%
COc1cc(/C=C2\C(=N)N3N=C(CC(=O)N4CCOCC4)SC3=NC2=O)cc(OC)c1OC -0.4%
NC(N)=Nc1nc2ccc(Br)cc2c(=O)[nH]1 -1.35%
COc1cccc(C=CC(=O)C=CC=Cc2ccccc2)c1 3.04%
COc1cc(OC)c(-n2c(C)cc(C=O)c2C)cc1Cl 0.85%
Cc1ccnc2nc(C(=O)OCC(=O)N(CC(C)C)CC(C)C)nn12 3.18%
Cc1cc(Nc2ccc(C)c(C)c2)n2ncnc2n1 -1.97%
C[C@H]1CN([C@@H](C)CO)C(=O)Cc2cc(NC(=O)Cc3ccccc3)ccc2O[C@H]1CN(C)S(=O)(=O)c1cccs1 0.76%
O=C(O)CSc1nccc2ccccc12 -1.24%
Cc1nn(C(C)(C)C)c(OC(=O)CC(C)C)c1S(=O)(=O)c1ccccc1 4.7%
COc1cc(SC#N)ccc1N=Cc1c(C)[nH]n(-c2ccc(C)cc2)c1=O -2.61%
O=C(c1cccs1)N1CCCC(c2nc(-c3ccc(F)cc3)no2)C1 (configuration not stated) -3.55%
CCOc1ccc(NC(=O)c2ccc(CSc3nnnn3C)cc2)cc1 1.79%
CC(c1cccnc1)N(CCN(C)C)C(=O)Nc1ccc(Cl)c(Cl)c1 (configuration not stated) 0.52%
Cc1ccc(C(=O)N/C(=C/c2ccco2)C(=O)NCCc2c[nH]c3ccccc23)cc1C -0.5%
Cc1c(NC(=O)C(=O)N/N=C/c2cccs2)c(=O)n(-c2ccccc2)n1C 4.78%
COc1ccccc1C(=O)NCCC(=O)NC(C)CCc1ccccc1 (configuration not stated) 0.39%
O=C(Nc1ccccc1C(F)(F)F)N1CCCC1c1cccnc1 (configuration not stated) 0.09%
Cc1cc(C(=O)COC(=O)C2CC2)c(C)n1-c1ccc(F)cc1 -3.55%
O=C(Nc1cccc2ccccc12)c1onc2c1CCCC2 -2.42%
CCOc1ccccc1NC(=S)NC(=O)CCc1ccccc1 0.36%
C/C(CC(=O)NC(C)(C)C)=N\NC(=O)c1ccco1 -2.93%
C=C1CCN([C@@H](Cc2ccccc2)C(=O)N2CCOCC2)S(=O)(=O)c2ccccc21 1.4%
CCSc1nc2c(c(=O)[nH]1)C(c1cccnc1)C(C(=O)OC(C)C)=C(C)N2 (configuration not stated) -11.6%
O=C(Nc1ccc2c(c1)OCCO2)C1CCCC1 -0.49%
Nc1cc(C(=O)N2CCN(c3ccccc3Cl)CC2)ccc1N1CC2CC(C1)c1cccc(=O)n1C2 (configuration not stated) 0.29%
CC(C(=O)O)N1C(=O)c2cccc3cccc1c23 (configuration not stated) -0.43%
O=C(c1ccccc1)c1ccc(C(=O)N2CCN(c3ccccc3)CC2)cc1 0.4%
CC(C)c1ccc(NC(=O)Cn2ncc3ccccc32)cc1 -4.37%
CN1CCC(=O)N([C@H](CO)Cc2ccccc2)CC1 0.86%
CC(C)(C)C1CCc2c(sc3nc(SCC(N)=O)nc(N)c23)C1 (configuration not stated) 0.65%
CCC(C)(C)NC(=O)/C=C/c1cc(OC)c(OC)c(S(=O)(=O)N2CCc3ccccc32)c1 3.27%
COCCCNC(=O)C1CC(=O)N(CCc2ccccc2)C1 (configuration not stated) -1.35%
COc1ccccc1CNC(=O)c1cc(=O)c2ccccc2o1 -1.3%
COc1ccc(-c2c(-c3cc(OC)cc(OC)c3)n(C)c3ccc(-c4ccn[nH]4)cc23)cc1 2.7%
COc1ccc(C)cc1N(CC(=O)N1CCCC1)S(=O)(=O)c1ccccc1 -0.01%
CCNc1nc(Oc2ccc(C(=O)OC)cc2)nc(N2CCOCC2)n1 1.34%
COc1ccc(C)cc1NC(=O)CSc1nc(SC)ns1 -0.91%
Cc1noc(C)c1COc1ccc(C(=O)NCCOc2ccccc2)cc1 3.12%
NS(=O)(=O)c1ccc(CNC(=S)NC(=O)c2ccco2)cc1 -6.68%
COc1ccc(CN2CCn3ncc(C(=O)Nc4ccc(Cl)cc4Cl)c3C2=O)cc1 1.96%
O=C(O)c1cc([N+](=O)[O-])c(Nc2cccc3ccccc23)c([N+](=O)[O-])c1 -0.94%
O=C(CN1CCN(C2CCS(=O)(=O)C2)CC1)N1N=C(c2ccc(Cl)cc2)CC1c1ccco1 (configuration not stated) 0.41%
O=C(CCc1ccccc1)NNC(=O)COc1ccc(Cl)cc1 -0.46%
COC(=O)C1(O)CC(C(C)C)=NN1C(=O)c1ccc(Cl)cc1 (configuration not stated) 0.23%
CCOC(=O)c1nnn2c3ccccc3c(=O)n(C)c12 0.18%
C=C(C)Cn1c(C)cc(C)c(S(=O)(=O)c2ccccc2C)c1=O -0.15%
COc1ccc([N+](=O)[O-])cc1NC(=O)CC1SC(=Nc2cccc(C)c2C)N(/N=C(\C)c2ccc(C)cc2)C1=O (configuration not stated) -0.05%
Oc1ccc(-c2nncn2-c2ccccc2)cc1 0.43%
CCOc1cc(/C=N/NC(=O)c2c(C)nc3ccc(Cl)cn23)ccc1O -0.91%
CCC(=O)Nc1cc(C(F)(F)F)ccc1N1CCCC1 -0.05%
CCOC(=O)NC(=O)C(=CNc1cccc(OC)c1)C(=O)NC(=O)OCC 2.88%
COc1cccc(N(CC(=O)NC2CCCC2)C(=O)Cn2nnc(-c3ccc(C)cc3)n2)c1 -0.55%
CCNC(=S)N1CCN(S(=O)(=O)c2ccc(Cl)s2)CC1 3.39%
CC(C)CCNC(=O)CC1C(=O)N(Cc2ccccc2)C(C)c2nc3ccccc3n21 (configuration not stated) -1%
CNc1nc2c(C)cccn2c(=O)c1C=Nc1ccc(OC)cc1 -0.9%
Cc1cccn2c(=O)c3cc(C(=O)NCCN4CCOCC4)c(=N)n(Cc4cccnc4)c3nc12 -0.12%
Cc1ccc(NC(=O)CSc2nc(=O)n(CCN(C)C)c3c2CCCC3)c(C)c1 -0.4%
Cc1ccccc1NC(=S)NC(=O)Cc1ccc(Cl)cc1 46%
CCOC(=O)[C@H]1[C@H]2COc3ccccc3[C@@H]2N2C(=O)CN(Cc3ccccc3)C(=O)[C@@]12C -0.27%
Cc1ccc(N2C(=O)CC(Nc3cccc4ccccc34)C2=O)cc1 (configuration not stated) 0.15%
C[C@@H]1NS(=O)(=O)c2cc(Cl)ccc2O[C@@H]1c1ccccc1 -1.15%
O=C(COc1ccc(S(=O)(=O)N2CCCC2)cc1[N+](=O)[O-])N1CCCCC1 -0.47%
O=S(=O)(N/N=C\c1cccn1-c1ccccc1)c1ccc2ccccc2c1 -1.5%
CC1Cc2nc(SCC(=O)Nc3ccccc3F)n(C)c(=O)c2S1 (configuration not stated) -2.32%
CSc1nsc(SCC(=O)Nc2cc(C(=O)O)ccc2C)n1 -1.07%
CCCc1cc(=O)n2[nH]c(SCc3ccccc3)nc2n1 1.41%
COC(=O)C(C)Oc1ccc2c(-c3cccc([N+](=O)[O-])c3)cc(=O)oc2c1 (configuration not stated) -3.43%

activation, active:
C#CCN(N(C)c1ncc(C(F)(F)F)cc1Cl)S(=O)(=O)c1ccc2ccccc2c1 64.8%
O=C(O)C(c1ccccc1)N1C(=O)/C(=C\c2ccc(-c3cccc(Cl)c3)o2)SC1=S (configuration not stated) 53.1%
COc1ccc(C2=CC(c3cccc(OC)c3)n3nnnc3N2)cc1 (configuration not stated) 69.7%
N#Cc1c(-c2ccc(F)cc2)cc(C2CC2)nc1SCC(=O)c1cccs1 76.4%
C[n+]1ccc(/C=C/c2c[nH]c3ccccc23)cc1 61.1%
CCCCC(=O)NNC(=S)NC(=O)C(c1ccccc1)c1ccccc1 135%
O=[N+]([O-])c1cc(Br)c(O)c(/C=N/Nc2nc3ccccc3s2)c1 82.8%
COc1ccc(-c2onc3ccc(C(C)=O)cc23)cc1 100%
O=C(O)c1ccc(NC(=O)C2CCCCC2)cc1 51.5%
O=C(/C=C/c1ccc(N2CCOCC2)cc1)c1ccccc1 89.1%
N#C/C(=C/c1ccc(N2CCCCC2)o1)C(=O)NCCc1c[nH]c2ccccc12 138%
N#C/C(=C\c1ccc(N2CCOCC2)o1)C(=O)N1CCOCC1 57.8%
CCOc1ccc(C2=CC(c3ccccc3)n3ncnc3N2)cc1 (configuration not stated) 53.1%
CC(C)CC(=O)NC(=S)NNC(=O)c1cccc([N+](=O)[O-])c1 55%
Cc1ccc(CNC(=O)c2cccc3c2C(=O)c2ccc(N4CCC(C)CC4)cc2S3(=O)=O)cc1 56.2%
O=S(=O)(c1cccc(C(F)(F)F)c1)N1c2ccccc2-n2cccc2C1c1cccnc1 (configuration not stated) 138%
O=C(Nc1ccccc1)c1ccccc1NC(=O)C(F)(F)F 55.4%
